Data published in PubChem BioAssay (NCATS).
Values without a mark were called inactive. Inconclusive results are not listed. Active and inactive are the calls of the source. Unless noted, calls follow the shape of the dose curve; as a rule, active = well fitted curve in either direction with a large enough effect (not every such curve was filed as active); inconclusive = small, poorly fitted or top-dose-only effect, or another doubt; inactive = flat fitted curve, though single readings scatter.

Columns and labels:
[1] = target: Lysosomal acid glucosylceramidase (Homo sapiens) (UniProt P04062); assay: Glucocerebrosidase-p2 (AID 348; in the data active = potency below about 10 µM; also: potency is read from the fitted curve at half-maximal effect); details: purified GBA, blue fluorogenic substrate, 40 min
Lysosomal acid glucosylceramidase (Homo sapiens), sequence (P04062 whole entry, looked up): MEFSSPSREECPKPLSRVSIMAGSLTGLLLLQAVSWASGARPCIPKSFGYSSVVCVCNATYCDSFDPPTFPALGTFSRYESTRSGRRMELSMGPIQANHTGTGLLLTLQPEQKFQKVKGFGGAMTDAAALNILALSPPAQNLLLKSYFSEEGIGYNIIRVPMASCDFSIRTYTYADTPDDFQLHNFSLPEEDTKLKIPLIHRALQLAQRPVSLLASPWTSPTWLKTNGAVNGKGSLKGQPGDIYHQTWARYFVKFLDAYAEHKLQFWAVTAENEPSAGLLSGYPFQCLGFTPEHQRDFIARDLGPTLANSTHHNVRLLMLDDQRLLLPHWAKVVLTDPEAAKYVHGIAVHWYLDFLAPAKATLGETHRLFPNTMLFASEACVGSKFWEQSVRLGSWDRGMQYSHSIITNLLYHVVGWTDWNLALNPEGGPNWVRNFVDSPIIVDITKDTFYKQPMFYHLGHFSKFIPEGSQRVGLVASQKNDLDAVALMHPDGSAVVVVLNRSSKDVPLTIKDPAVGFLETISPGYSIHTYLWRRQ
Method in brief: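 Normal human glucocerebrosidase (0.2 nM) with blue fluorogenic substrate (80 uM final) in citrate/phosphate pH 5.9 with 10mM sodium taurocholate, 0.01% tween-20; 40 min RT, NaOH/glycine stop; fluorescence Ex 365/Em 440; AC50 from a titration from 0.6 nM upwards.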

[2] = AP1 Signaling Pathway (AID 357); details: ME-180 AP-1-bla reporter, EGF-induced, beta-lactamase ratio, 5 h; at 7.69 µM (top of the series) unless noted;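 also: ME-180 reporter cells stimulated with EGF at its EC50 level; % is scaled to controls: 0 for no effect and ±100 for the full control effect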
Method in brief: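 Modulation of EGF-driven AP-1 transcription was assessed with a beta-lactamase reporter in ME-180 cells. Compound and EC50 EGF were co-incubated 5 hours at 37 °C before 2.5-hour CCF4 loading at room temperature and dual-emission reading.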

[3] = NFAT Signaling Pathway (AID 444); details: Jurkat NFAT-bla M1, carbachol, beta-lactamase ratio, 5 h; at 7.69 µM (top of the series) unless noted;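 also: carbachol stimulus at about its EC50 of 1 µM final; % is scaled to controls: 0 for no effect and ±100 for the full control effect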
Method in brief: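 Jurkat cells with NFAT-driven β-lactamase reporter and co-expressed M1 receptor, stimulated with carbachol (final 1 uM, ~EC50), compound titration, 5 h at 37 °C. CCF4 loaded 1 h at RT; 460/530 nm ratio gave %activity and AC50.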

[4] = target: Glucocorticoid receptor (Homo sapiens) (UniProt P04150); assay: GR-GFP Redistribution (AID 450;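 active = compounds whose dose series gives a full or clear partial fitted curve of increased nuclear translocation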; also: potency is read from the fitted curve at half-maximal effect); details: U2OS GR-GFP nuclear translocation, laser cytometry, 2 h
Glucocorticoid receptor (Homo sapiens), sequence (P04150 whole entry, looked up, the tested form may be a part): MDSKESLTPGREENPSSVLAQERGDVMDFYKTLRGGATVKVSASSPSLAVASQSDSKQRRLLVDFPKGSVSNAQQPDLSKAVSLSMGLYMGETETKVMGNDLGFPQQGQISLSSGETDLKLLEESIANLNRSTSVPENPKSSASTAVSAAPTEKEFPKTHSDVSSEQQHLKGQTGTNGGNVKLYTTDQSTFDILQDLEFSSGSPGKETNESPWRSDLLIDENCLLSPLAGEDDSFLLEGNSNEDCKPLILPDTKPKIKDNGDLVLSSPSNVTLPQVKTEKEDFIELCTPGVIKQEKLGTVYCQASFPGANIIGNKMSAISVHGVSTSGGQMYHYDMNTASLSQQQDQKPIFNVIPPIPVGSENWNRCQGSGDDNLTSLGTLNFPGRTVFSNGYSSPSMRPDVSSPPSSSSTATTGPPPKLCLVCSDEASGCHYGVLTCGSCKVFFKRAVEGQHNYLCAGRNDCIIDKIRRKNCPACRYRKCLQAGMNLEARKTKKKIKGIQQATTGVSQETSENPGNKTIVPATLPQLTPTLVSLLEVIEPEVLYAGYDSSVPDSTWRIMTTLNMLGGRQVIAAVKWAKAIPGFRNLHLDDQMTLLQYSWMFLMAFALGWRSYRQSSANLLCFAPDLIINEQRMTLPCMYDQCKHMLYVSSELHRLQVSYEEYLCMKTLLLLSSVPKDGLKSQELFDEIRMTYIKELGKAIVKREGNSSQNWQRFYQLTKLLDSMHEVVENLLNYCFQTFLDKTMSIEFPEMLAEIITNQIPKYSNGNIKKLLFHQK

[5] = target: Glucocorticoid receptor (Homo sapiens) (UniProt P04150); assay: GR-EFC Redistribution (AID 451; calls by dose curve; also: potency is read from the fitted curve at half-maximal effect); details: CHO-K1 GR-EFC translocation, beta-gal luminescence, 2 h
Method in brief: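 CHO-K1 cells expressing nuclear EA and GR-ED fragments of b-gal; compounds titrated up to 46 uM final, 2 h at 37 C. GR nuclear translocation read as complemented b-gal luminescence after 1 h RT detection.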

[6] = target: Mitogen-activated protein kinase 10 (Mus musculus) (UniProt Q61831); assay: JNK3 AlphaScreen Assay (AID 530); details: JNK3 lysate, c-Jun phosphorylation; series mostly up to 11.4 µM;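 also: kinase came from lysate of stimulated human HepG2 cells; signal reports phosphorylation of biotinylated GST-cJun 1-79 at Ser73 with 10 µM ATP; % is scaled to controls: 0 for no effect and ±100 for the full control effect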
Method in brief: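 HepG2 lysate (IL-1b/TNFa pre-activated) + biotin-GST-cJun 1-79 + anti-pSer73 cJun; cpd titration, 15 min RT; ATP 10 uM start; Tris pH 7.6, MgCl2, DTT, vanadate; beads in EDTA buffer; AlphaScreen.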

[7] = target: 3',5'-cyclic-AMP phosphodiesterase 4B (Homo sapiens) (UniProt Q07343); assay: qHTS Assay for Inhibitors of PDE-IV (AID 607; active = well fitted activation curve with a large enough effect in the main read-out, with a control signal flat, not every such curve was filed as active; also: % of control where 0% means no effect); details: HEK293 ACTOne CNG channel cells, membrane potential fluorescence; series mostly up to 22.9 µM
3',5'-cyclic-AMP phosphodiesterase 4B (Homo sapiens), sequence (Q07343 whole entry, looked up): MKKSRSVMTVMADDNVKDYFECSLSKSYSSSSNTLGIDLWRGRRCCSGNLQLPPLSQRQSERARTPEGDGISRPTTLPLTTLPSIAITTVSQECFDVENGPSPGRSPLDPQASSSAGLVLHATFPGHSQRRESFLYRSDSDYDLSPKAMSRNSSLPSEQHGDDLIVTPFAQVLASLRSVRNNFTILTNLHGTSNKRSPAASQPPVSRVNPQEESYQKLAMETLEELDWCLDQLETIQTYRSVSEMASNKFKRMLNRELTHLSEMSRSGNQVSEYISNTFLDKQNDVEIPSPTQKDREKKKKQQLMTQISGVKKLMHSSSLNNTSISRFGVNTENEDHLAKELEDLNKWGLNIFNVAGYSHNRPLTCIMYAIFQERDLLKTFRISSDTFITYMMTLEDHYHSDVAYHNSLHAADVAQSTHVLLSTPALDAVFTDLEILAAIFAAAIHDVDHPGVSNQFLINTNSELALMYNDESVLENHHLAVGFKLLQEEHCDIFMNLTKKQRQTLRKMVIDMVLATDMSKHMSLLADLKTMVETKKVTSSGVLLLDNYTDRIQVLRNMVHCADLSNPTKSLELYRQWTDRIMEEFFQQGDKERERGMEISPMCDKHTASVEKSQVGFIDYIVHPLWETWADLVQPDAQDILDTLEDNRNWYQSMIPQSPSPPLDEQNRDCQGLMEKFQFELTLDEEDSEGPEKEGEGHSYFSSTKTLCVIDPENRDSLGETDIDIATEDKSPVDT
Method in brief: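 ACTOne HEK293 cells carry a modified cAMP-gated CNG channel and express endogenous PDE4; plated 1000 cells/well, compounds up to 22.9 uM final. Membrane-potential dye fluorescence (ex 535/em 590) was read; parental cells received 10 uM forskolin + 100 uM RO 20-1724.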

[8] = target: Cytochrome P450 3A4 (Homo sapiens) (UniProt P08684); assay: qHTS Assay for Activators of Cytochrome P450 3A4 (AID 885; active = well fitted curve in the direction sought with a large enough effect; an effect the other way counts as inactive or inconclusive; also: nearly all actives have a fitted effect of over 65% in size; also: potency is read from the fitted curve at half-maximal effect); details: recombinant CYP3A4, Luciferin-PPXE luminescence, 60 min; series mostly up to 11.4 µM
Cytochrome P450 3A4 (Homo sapiens), sequence (P08684 whole entry, looked up): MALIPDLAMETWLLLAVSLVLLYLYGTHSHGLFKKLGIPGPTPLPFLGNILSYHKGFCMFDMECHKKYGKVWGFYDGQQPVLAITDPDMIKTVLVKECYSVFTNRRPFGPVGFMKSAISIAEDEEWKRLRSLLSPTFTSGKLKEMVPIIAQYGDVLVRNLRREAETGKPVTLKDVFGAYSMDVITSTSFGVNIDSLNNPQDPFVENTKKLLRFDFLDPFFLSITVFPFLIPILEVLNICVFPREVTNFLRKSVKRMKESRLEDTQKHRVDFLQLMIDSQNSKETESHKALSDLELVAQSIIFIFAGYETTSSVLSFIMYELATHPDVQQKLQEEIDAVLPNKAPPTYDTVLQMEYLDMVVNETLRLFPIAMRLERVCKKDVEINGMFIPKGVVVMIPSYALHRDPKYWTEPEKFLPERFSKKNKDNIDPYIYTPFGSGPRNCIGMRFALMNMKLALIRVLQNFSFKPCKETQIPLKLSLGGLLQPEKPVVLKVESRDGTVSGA
Method in brief: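 CYP3A4 activity: Luciferin-PPXE O-dealkylation, 25uM substrate, 200mM KPO4, RT throughout. Read-out is luciferase luminescence; higher values reflect activation.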

[9] = Stat Signaling Pathway (AID 446); details: ME-180 (cervical carcinoma) SIE beta-lactamase reporter, IL-6 stimulated, 5 h; at 7.69 µM (top of the series) unless noted;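 also: ME-180 cervical cancer cells given 40 pM IL-6 alongside compound; SIE-controlled beta-lactamase reporter measured as 460/530 nm FRET emission ratio; % is scaled to controls: 0 for no effect and ±100 for the full control effect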
Method in brief: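 Compound effects on IL-6-induced STAT reporter activity were measured in ME-180 cells. After overnight culture, cells were co-treated with 40 pM IL-6 for 5 hrs before beta-lactamase substrate loading at room temperature.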

[10] = target: Cytochrome P450 2C9 (Homo sapiens) (UniProt P11712); assay: qHTS Assay for Inhibitors and Substrates of Cytochrome P450 2C9 (AID 883; active = well fitted curve in the direction sought with a large enough effect; an effect the other way counts as inactive or inconclusive; also: nearly all actives have a fitted effect of over 60% in size; also: potency is read from the fitted curve at half-maximal effect); details: recombinant CYP2C9, luciferin-H luminescence, 60 min; series mostly up to 11.4 µM
Cytochrome P450 2C9 (Homo sapiens), sequence (P11712 whole entry, looked up): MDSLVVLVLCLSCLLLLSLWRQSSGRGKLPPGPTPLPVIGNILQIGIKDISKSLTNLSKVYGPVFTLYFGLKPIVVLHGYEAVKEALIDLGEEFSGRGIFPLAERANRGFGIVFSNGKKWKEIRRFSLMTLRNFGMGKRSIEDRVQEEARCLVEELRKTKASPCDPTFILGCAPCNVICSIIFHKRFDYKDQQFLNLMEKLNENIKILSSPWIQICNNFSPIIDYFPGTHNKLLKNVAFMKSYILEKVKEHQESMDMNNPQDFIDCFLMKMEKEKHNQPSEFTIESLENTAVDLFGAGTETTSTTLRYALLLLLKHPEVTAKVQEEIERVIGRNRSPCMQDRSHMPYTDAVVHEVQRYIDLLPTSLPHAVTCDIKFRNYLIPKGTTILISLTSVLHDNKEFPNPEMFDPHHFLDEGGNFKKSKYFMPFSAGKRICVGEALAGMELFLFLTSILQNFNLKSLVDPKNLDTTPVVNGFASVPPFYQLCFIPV
Method in brief: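 Human CYP2C9 (10nM) with Luciferin-H at 100uM (its KM) in 25mM KPO4; compound preincubated 10 min at 37C, then NADPH regeneration for 60 min at 37C. Luciferin read by luminescence after detection reagent; normalized to 57uM sulphaphenazole as full inhibition.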

[11] = target: Cytochrome P450 3A4 (Homo sapiens) (UniProt P08684); assay: qHTS Assay for Inhibitors and Substrates of Cytochrome P450 3A4 (AID 884; active = well fitted curve in the direction sought with a large enough effect; an effect the other way counts as inactive or inconclusive; also: nearly all actives have a fitted effect of over 50% in size; also: potency is read from the fitted curve at half-maximal effect); details: recombinant CYP3A4, Luciferin-PPXE luminescence; series mostly up to 57.1 µM
Method in brief: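 Luminescent readout of luciferin produced by CYP3A4 (20 nM) dealkylation of Luciferin-PPXE, 25 uM (its KM). NADPH-driven reaction ran 60 min at RT after 10 min compound preincubation; data scaled to 57 uM ketoconazole as 100% inhibition.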

[12] = target: Cytochrome P450 2C19 (Homo sapiens) (UniProt P33261); assay: qHTS Assay for Inhibitors and Substrates of Cytochrome P450 2C19 (AID 899; active = well fitted curve in the direction sought with a large enough effect; an effect the other way counts as inactive or inconclusive; also: nearly all actives have a fitted effect of over 60% in size; also: potency is read from the fitted curve at half-maximal effect); details: recombinant CYP2C19, luciferin-H EGE luminescence; series mostly up to 11.4 µM
Cytochrome P450 2C19 (Homo sapiens), sequence (P33261 whole entry, looked up): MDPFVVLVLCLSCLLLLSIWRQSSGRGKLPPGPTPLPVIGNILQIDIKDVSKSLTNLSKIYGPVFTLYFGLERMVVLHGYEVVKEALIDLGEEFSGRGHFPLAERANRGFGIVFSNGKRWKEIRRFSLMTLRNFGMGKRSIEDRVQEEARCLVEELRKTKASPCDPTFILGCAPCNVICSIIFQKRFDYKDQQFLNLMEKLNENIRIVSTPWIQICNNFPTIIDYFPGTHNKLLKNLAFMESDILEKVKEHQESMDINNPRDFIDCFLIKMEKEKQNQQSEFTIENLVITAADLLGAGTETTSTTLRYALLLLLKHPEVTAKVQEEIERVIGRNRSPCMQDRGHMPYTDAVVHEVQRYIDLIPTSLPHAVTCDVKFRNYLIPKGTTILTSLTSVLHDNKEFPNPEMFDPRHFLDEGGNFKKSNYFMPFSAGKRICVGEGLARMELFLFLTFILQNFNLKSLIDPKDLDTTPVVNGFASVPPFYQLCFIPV
Method in brief: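 5 nM human CYP2C19 with 10uM Luciferin-H EGE (at KM) in 50mM KPO4, compound preincubated 10 min at 37C, then NADPH regeneration for 60 min at 37C. Luciferin read by luminescence after detection reagent; normalized to 57uM ketoconazole as full inhibition.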

[13] = target: Cytochrome P450 2D6 (Homo sapiens) (UniProt P10635); assay: qHTS Assay for Inhibitors and Substrates of Cytochrome P450 2D6 (AID 891; active = well fitted curve in the direction sought with a large enough effect; an effect the other way counts as inactive or inconclusive;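 also: luciferin methyl ether substrate demethylated by CYP2D6 with NADPH regeneration; % is scaled to controls: 0 for no effect and ±100 for the full control effect; nearly all actives have a fitted effect of over 60% in size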); details: recombinant CYP2D6, luciferin-ME EGE luminescence; series mostly up to 11.4 µM
Cytochrome P450 2D6 (Homo sapiens), sequence (P10635 whole entry, looked up): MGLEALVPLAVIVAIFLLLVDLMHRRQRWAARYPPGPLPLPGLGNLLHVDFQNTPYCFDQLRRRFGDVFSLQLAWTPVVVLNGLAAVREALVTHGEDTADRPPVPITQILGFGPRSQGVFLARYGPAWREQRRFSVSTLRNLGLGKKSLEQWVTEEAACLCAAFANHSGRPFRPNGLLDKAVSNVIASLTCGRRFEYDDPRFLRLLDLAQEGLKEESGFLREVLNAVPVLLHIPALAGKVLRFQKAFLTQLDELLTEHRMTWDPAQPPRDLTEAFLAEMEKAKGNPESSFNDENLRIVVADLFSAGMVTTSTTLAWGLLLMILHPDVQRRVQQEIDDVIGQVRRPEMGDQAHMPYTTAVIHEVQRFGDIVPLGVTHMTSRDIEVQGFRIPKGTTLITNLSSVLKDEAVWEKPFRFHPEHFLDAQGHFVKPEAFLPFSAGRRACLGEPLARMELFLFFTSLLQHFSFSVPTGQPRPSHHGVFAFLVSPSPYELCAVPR
Method in brief: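 Luminescent read-out of luciferin formed by 5 nM human CYP2D6 demethylating 30 uM Luciferin-ME EGE (Km level) over 60 min at room temperature after NADPH regeneration addition. Data normalized to full inhibition by 1.43 uM quinidine.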

| Structure (SMILES) | Potency [1] | activity change, negative = inhibition [2] | activity change, negative = inhibition [3] | Potency [4] | Potency [5] | Potency [6] | Potency [7] | Potency [8] | activity, negative = inhibition [9] | Potency [10] | activity change, negative = inhibition [11] | Potency [11] | Potency [12] | Potency [13] |
| --- | --- | --- | --- | --- | --- | --- | --- | --- | --- | --- | --- | --- | --- | --- |
| O=C1C2=C(Nc3cc([N+](=O)[O-])ccc3N2)O[C@@H]1c1ccc([C@H]2OC3=C(Nc4ccc([N+](=O)[O-])cc4N3)C2=O)cc1 | > 11.4 µM | -12.2% | 4.88% | > 46 µM | > 9.22 µM | inactive | inactive | inactive |  |  |  |  |  |  |
| CC(C)(C)C1CCC2(CC1)CCN(CCCN1CCOCC1)CC2 | > 11.4 µM | 11.9% |  | > 46 µM | > 9.22 µM | inactive |  |  | -3.69% |  |  |  |  |  |
| CC1(C)S[C@@H]2[C@H](C(=O)O)N=C(Cc3ccccc3)N2[C@H]1C(=O)O | > 11.4 µM | 2.18% | 8.91% | > 46 µM | > 9.22 µM | inactive | inactive |  |  |  |  |  |  |  |
| CCSCCCC(=O)O | > 11.4 µM | -6.6% |  | > 46 µM | > 9.22 µM | inactive | inactive |  | 8.19% |  |  |  |  |  |
| C[C@H]1CCCC=CC2C[C@H](OC(=O)CN(C)C)C[C@@H]2[C@@H](O)/C=C\C(=O)O1 (stereo not given in full) | > 11.4 µM | -7.78% | 29.7% | > 46 µM | > 9.22 µM | inactive | inactive | 3.98 µM (active) |  | inactive | 229% [at 11.4 µM] |  |  |  |
| O=C(O)c1cccc(S(=O)(=O)NCCO)c1 | > 11.4 µM | 5.38% |  | > 46 µM | > 9.22 µM | inactive | inactive |  | -2.13% |  |  |  |  |  |
| CC(C)(CN)SCc1ccccc1 | > 11.4 µM | 5.51% | -0.0753% | > 46 µM | > 9.22 µM | inactive | inactive |  |  |  |  |  |  |  |
| Nc1ccc(N(S(=O)(=O)c2ccccc2)S(=O)(=O)c2ccccc2)c(Cl)c1 | > 11.4 µM | -27.7% | -14.8% | > 46 µM | > 9.22 µM | inactive |  | inactive |  | 3.16 µM (active) |  | 0.0316 µM (active) | 0.158 µM (active) |  |
| O=[N+]([O-])c1ccc(CS(=O)Cc2ccccc2)cc1 (stereo not given) | > 11.4 µM | -8.79% | -22% | > 46 µM | > 9.22 µM | inactive | inactive |  |  |  |  |  | 1.26 µM (active) |  |
| CC(=O)Nc1ccc2c(c1)/C(=C/c1ccc([N+](C)(C)C)cc1)c1ccccc1-2 | 9.02 µM (active) | -9.13% |  | > 46 µM | > 9.22 µM | inactive | inactive |  | 4.17% |  |  |  |  |  |
| O=C(O)CSCC(=O)c1ccccc1 | > 11.4 µM | 3.6% | 11.1% | > 46 µM | > 9.22 µM | inactive | inactive |  |  | inactive | -4.13% [at 11.4 µM] |  | inactive | inactive |
| C[C@@H]1CC[C@H]2[C@H](C)[C@H]3[C@H](C[C@H]4[C@@H]5CC=C6C[C@@H](O)CC[C@@]6(C)[C@@H]5C[C@@H](O)[C@]34C)N2C1 | > 11.4 µM | -4.34% |  | > 46 µM | > 9.22 µM | inactive | inactive |  | -3.84% |  |  |  |  |  |
